Screening results: PubChem, National Center for Advancing Translational Sciences (NCATS)
Cycloheximide cs = affects cycloheximide protein synthesis inhibition readout, counter-screen. cell reporter, cycloheximide protein synthesis inhibition counterscreen. max response, %. 300,000 compounds, 12% hits. AID 2314; in the data active = max response mostly above about 13%, no sharp cut-off; inactive = mostly below about 14%; also: read at 38.3 µM for the half of the compounds with a filed dose; 0% is about no effect
TbPYK inhibitor = inhibitors of Trypanosoma brucei pyruvate kinase. Q57TT1. AID 624173. TbPYK enzyme, Kinase-Glo Plus ATP luminescence, 45 min. Potency, µM (titrated, usually from 76.8 µM), inactives show at the top dose activity, negative = inhibition, usual class: inhibitors. 410,000 compounds, 0.12% hits; also: potency is read from the fitted curve at half-maximal effect; % is scaled to controls: 0 for no effect and ±100 for the full control effect; nearly all actives have a fitted effect of over 50% in size
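ADP (130 uM final) triggers the TbPYK reaction after compound addition; incubation is 45 min at room temperature. Kinase-Glo Plus is then added and luminescence imaged. Normalized data are fitted to concentration-effect curves.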
Shiga toxin inh = inhibitors of Shiga toxin in Vero cells. Vero cells, Shiga toxin protein synthesis inhibition reporter. inhibition, % at 38.7 µM. 290,000 compounds, 9.2% hits; in the data active = inhibition mostly above about 28%, no sharp cut-off; inactive = mostly below about 43%; also: 0% is about no effect
RE007 growth inh = less growth of the S. pombe RE007 Vpr strain | S. pombe RE007 Vpr strain, BacTiter-Glo ATP luminescence, 24 h | 360,000 compounds, 0.21% hits | AID 651644 | Potency, µM (series often up to 92.2 µM), without a hit: at the highest dose activity change, negative = less growth, most hits filed as inhibitors; active = well fitted falling curve with a large enough effect; inconclusive = small, poorly fitted or top-dose-only effect; inactive = no such curve, though single readings can be large or run the other way; also: potency is read from the fitted curve at half-maximal effect; % is scaled to controls: 0 for no effect and ±100 for the full control effect; nearly all actives have a fitted effect of over 50% in size
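Fission yeast RE007 carrying one integrated HIV-1 vpr copy, seeded at OD 0.01 in PMG+AL medium with 23 nL pinned compound. Grown 24 h at 30 degrees; viability read by BacTiter-Glo luminescence after 5 min.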
Giardia FBPA inh = Giardia lamblia aldolase inhibition | A8B2U2 | purified Giardia FBPA | Potency, µM (doses to about 59.6 µM), for the others: top-dose activity, negative = inhibition, actives largely listed as inhibitors | 290,000 compounds, 0.71% hits | AID 2451; also: potency is read from the fitted curve at half-maximal effect; % is scaled to controls: 0 for no effect and ±100 for the full control effect; nearly all actives have a fitted effect of over 55% in size
Target sequence (A8B2U2 whole entry, looked up): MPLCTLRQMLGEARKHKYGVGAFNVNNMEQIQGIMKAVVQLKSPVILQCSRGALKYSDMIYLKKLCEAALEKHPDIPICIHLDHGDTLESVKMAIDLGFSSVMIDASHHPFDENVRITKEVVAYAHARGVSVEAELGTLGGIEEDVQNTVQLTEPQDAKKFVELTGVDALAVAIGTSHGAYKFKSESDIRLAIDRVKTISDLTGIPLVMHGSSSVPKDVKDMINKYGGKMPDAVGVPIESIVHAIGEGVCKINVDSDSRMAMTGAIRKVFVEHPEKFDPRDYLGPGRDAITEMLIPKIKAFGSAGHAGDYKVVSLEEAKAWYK
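40 nM FBPA preincubated 10 min at RT with compound (up to 57.5 uM final), then substrate plus GAPDH/TPI/NAD/arsenate coupling and diaphorase/resazurin added. Fluorescence read after 20 min at RT, 525/598 nm.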
LmPK inhibitor = blocks Leishmania mexicana pyruvate kinase activity; purified LmPK, Kinase-Glo ATP luminescence, 1 h; Potency, µM (titrated, usually from 57.5 µM), for inactives: at the top dose activity change, negative = inhibition, actives largely listed as inhibitors; AID 1721; Q27686; 290,000 compounds, 0.37% hits; also: potency is read from the fitted curve at half-maximal effect; % is scaled to controls: 0 for no effect and ±100 for the full control effect
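In 50 mM imidazole pH 7.2 with 7 mM MgCl2, LmPK (0.1 nM) turned over PEP (0.5 mM) and ADP (0.1 mM) for 1 h at room temperature. Luciferase read-out of ATP.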
* marks the source's active call; other numbers are inactive results; ? = inconclusive; · = no result shown; [ ] = dose if it differs, or a comment. Shown is part of a subset that was picked to be rich in hits. Unless noted, calls follow the shape of the dose curve; as a rule, active = well fitted curve in the direction sought with a large enough effect; inconclusive = small, poorly fitted or top-dose-only effect, or another doubt; inactive = no such curve, though single readings can be large; an effect the other way counts as inactive or inconclusive.

SMILES	Cycloheximide cs	TbPYK inhibitor	Shiga toxin inh	RE007 growth inh	Giardia FBPA inh	LmPK inhibitor
Cc1ccc(C(=O)N2CCN(S(=O)(=O)c3ccccc3[N+](=O)[O-])C2)cc1	37*	8%	92*	-17%	-6%	-5%
COc1ccc2nc(NC(=O)CSc3ccccc3)sc2c1	57*	4%	138*	-19%	-7%	6%
Cc1ccc2nc(Cl)c3cc(C(=O)NC4CCC(C)CC4)sc3c2c1 (centres undefined)	·	-6%	·	·	·	·
CCOc1ccccc1/C=N/Nc1nc(C)cc(=O)[nH]1	-1	1%	-5	4%	-13%	-1%
CC(C)CC(CSc1ccc(Br)cc1)N1CCN(C)CCC1=O (centres undefined)	40	·	90*	·	3%	·
CN(C)c1ccc(C(=O)OCC(=O)N2CCCC2)cc1	32*	-6%	53*	27%	2%	2%
COc1ccc2c(c1[N+](=O)[O-])CCC/C2=N/OC(=O)c1cccc2ccccc12	2	1%	5	4%	-29%	0%
CCC(C)c1ccc(NC(=O)C2CC3CCC2C3)cc1 (centres undefined)	·	4%	·	-3%	·	·
O=C(Nc1ccc2c(c1)OCCO2)c1cc(-n2cnnc2)ccc1Cl	-2	-12%	-11	9%	-5%	-1%
N/C(=N\OC(=O)c1cccc2ccccc12)c1ccccn1	57*	-9%	95*	-25%	-3%	-20%
O=C(CCc1nc2ccccc2s1)OCC(=O)c1ccccc1	12*	-3%	31	4%	-1%	-1%
O=C(/C=C/c1ccco1)Nc1ccc(Cl)c(S(=O)(=O)N2CCOCC2)c1	20*	-2%	74*	5%	-4%	3%
O=C(Cc1ccccc1[N+](=O)[O-])NCc1ccc2c(c1)OCO2	58*	-1%	69*	-9%	9%	-23%
C/C(=N\NC(=O)c1cc(-c2cccnc2)nc2ccccc12)c1ccccc1O	11*	-12%	17	-5%	-3%	-5%
O=C(Nc1ccccc1N1CCCC1)c1ccc(Cl)cc1Cl	-2	1%	28	-12%	-6%	6%
COc1ccc(C2=NNC(c3cccnc3)=Nc3ccccc32)cc1	-4	-5%	-9	8%	6%	3%
Cc1cc(Cl)ccc1NC(=S)N1CCOCC1	-2	-2%	2	12%	0%	3%
Cc1ccc(N(C)/N=C/c2ccc(Cl)cc2Cl)nn1	16*	-2%	16	-8%	6%	0%
[O-][N+](=Cc1ccccc1)c1ccc(Cl)cc1	·	-19%	·	9%	·	·
O=C(NNC1=C(C(=O)C(F)(F)F)CCC1)c1ccccc1O	32	0%	37*	-15%	-21%	3%
Oc1ccccc1N=Nc1ccccc1O	94*	-4%	194*	-36%	6%	-4%[11.5 µM]
COc1cccc(Cn2c(=O)cnc3cnc(OCc4ccccc4)nc32)c1	·	·	·	·	5%	·
Cc1ccc(O)c(/C=N/NC(=O)C2=NNC(c3ccccc3)(c3ccccc3)C2)c1	1	·	21	·	?	2%
Cc1cccc(NC(=O)Cn2nc(N3CCN(c4ccccc4)CC3)ccc2=O)c1C	·	-2%	·	·	·	·
CC(O)CNc1ncnc2cc(-c3ccc(F)cc3)sc12 (centres undefined)	15*	3%	79*	-4%	-8%	1%
SMILES	Cycloheximide cs	TbPYK inhibitor	Shiga toxin inh	RE007 growth inh	Giardia FBPA inh	LmPK inhibitor
CCCCNC(=O)Nc1ccon1	11	4%	-18	1%	1%	-7%
O=C(Nc1ccc2c(c1)CCC2)c1cc(S(=O)(=O)Nc2ccc(F)cc2)c(Cl)cc1Cl	19*	0%	29	10%	-4%	2%
CC(=O)Nc1ccc(-c2csc(Nc3ccccn3)n2)cc1	48*	-9%	52*	-11%	-3%	-2%
CCOCCCNC(=O)c1ccc(-n2c(-c3ccccc3)cc3c2CCCC3)cc1	·	0%	·	·	·	·
O=C(CSc1cn(Cc2ccccc2)c2ccccc12)Nc1nccs1	37*	-15%	76*	-7%	-1%	9%
O=C(Nc1ccc2oc(-c3ccc4ccccc4c3)nc2c1)c1ccccc1F	·	3%	·	·	·	·
CN1CCN(/N=C/c2nc(-c3ccccc3)n3ccccc23)CC1	3	-7%	41*	0%	?	-6%
O=c1c2c3c(sc2nnn1Cc1ccc(Br)cc1)CCCC3	·	-5%	·	·	·	·
COc1cn(CC(=O)Nc2ccc(C)cc2C)c(CN2CCCCC2)cc1=O	·	-1%	·	·	·	·
S=c1nc(-c2ccccn2)c(-c2ccccn2)n[nH]1	·	?	·	7%	·	·
Cc1nn2c(=O)cc(COC(=O)c3cccc(NC(=O)c4cccs4)c3)nc2s1	·	0%	·	·	·	·
CCc1nnc(NC(=O)CSc2ccc(-c3nc4ccccc4[nH]3)cn2)s1	26*	0%	83*	-1%	-1%	-3%
COCC(=O)NCc1nc2ccccc2[nH]1	-2	5%	-4	25%	-7%	1%
COc1ccccc1CNC(=O)C1CC(c2ccccc2F)=NO1 (centres undefined)	18*	0%	44*	-2%	2%	-4%
O=C(O)c1ccc(N=NN2CCCCC2)cc1	53*	2%	57	-2%	22%	-27%
COc1ccc(Nc2oc(-c3ccc(OC)cc3)nc2C#N)cc1	50*	2%	105*	4%	-3%	1%
COc1ccc(Nc2nc3ccccc3n3nnnc23)cc1	12	-3%	28	11%	0%	2%
Cn1c(CN2CCCCC2)nc2cc(NC(=O)c3ccccc3)ccc21	36*	9%	51*	-6%	-2%	3%
COc1ccc(NC(=O)N/C=C/c2ccccc2)cc1	35*	1%	103*	-5%	1%	1%
Cc1ccc(OCc2ccc(Br)cc2)c([N+](=O)[O-])n1	56*	·	84*	·	-2%	-2%
CC1(O)c2ccccc2C(=O)N1CCc1ccccc1F (centres undefined)	43*	4%	66*	-4%	-18%	-2%
Cc1ccc(OCC(=O)c2c[nH]c3ccccc23)c([N+](=O)[O-])n1	51*	4%	81*	-5%	-11%	0%
CC(=O)c1ccc(NC(=O)C(C)NCc2ccccc2Cl)cc1 (centres undefined)	24*	1%	23	-19%	1%	-6%
